Assay [1] can be described thus: optical density shifts of acrAB sulA E. coli – strain DRC41, OD650, 48 h, E. coli filamentation inducer project, primary screen (AID 1152).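 Also: E. coli MC1000 strain DRC41 lacking acrAB efflux pump and sulA.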 As to conditions: higher = more signal, called active from +8 up or from −8 down.
A short description of assay [2]: probe aLefty1 binding on compound microarray – biochemical, small-molecule microarray, 635/667 nm fluorescence, primary screen (AID 1153).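 Also: score merges spot fluorescence with signal-to-noise ratio from the scanned slide images.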 The following applies: higher = more signal.
Assay [3] is described as follows: plasmodial surface anion channel blockers, osmotic lysis – cell-based, P. falciparum Indochina, OD700, 1 h, primary screen (AID 1154). As to conditions: P. falciparum Indochina infected RBC osmotic lysis, higher = more signal, called active from +8 up or from −8 down.
Assay [4] is described as follows: plasmodial surface anion channel blockers, osmotic lysis – cell-based, P. falciparum Indochina, OD700, 2 h, primary screen (AID 1155).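 Also: lysis reports solute entry through the parasite surface anion channel PSAC.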 The following applies: P. falciparum Indochina infected erythrocytes, higher = more signal, called active from +8 up or from −8 down.
Assay [5] in a line: changes in parasitized red cell lysis, either direction – P. falciparum Indochina, OD700, 3 h, PSAC antagonist project, primary screen (AID 1156). The following applies: P. falciparum-infected erythrocytes, osmotic lysis, higher = more signal, called active from +8 up or from −8 down.
Assay [6] can be described thus: plasmodial surface anion channel blockers, osmotic lysis – cell-based, P. falciparum Indochina, OD700, 18 h, primary screen (AID 1157). The following applies: P. falciparum Indochina infected erythrocytes, osmotic lysis OD700, 18 h; higher = more signal, called active from +8 up or from −8 down.
A short description of assay [7]: S6 kinase pathway phospho-S6 level changes – cell-based, A549, cytoblot, luminescence, serum-stimulated, primary screen (AID 1158).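 Also: serum-stimulated A549 lung adenocarcinoma cells; signal is phosphorylated S6 detected by cytoblot immunostaining with HRP secondary.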 As to conditions: 5 h, higher = more signal.
The target of assay [8] is NADPH oxidase 2 (Homo sapiens) (UniProt P04839). As to the kind of experiment: compounds shifting NOX2 Amplex Red fluorescence – cell-based, HEK293-NOX2, PMA-stimulated, NOX inhibitor project, primary screen (AID 1159). Also: test concentration not given here. The following applies: 45 min, higher = more signal, called active from +8 up or from −8 down.
Sequence of NADPH oxidase 2 (Homo sapiens) (P04839 whole entry, looked up): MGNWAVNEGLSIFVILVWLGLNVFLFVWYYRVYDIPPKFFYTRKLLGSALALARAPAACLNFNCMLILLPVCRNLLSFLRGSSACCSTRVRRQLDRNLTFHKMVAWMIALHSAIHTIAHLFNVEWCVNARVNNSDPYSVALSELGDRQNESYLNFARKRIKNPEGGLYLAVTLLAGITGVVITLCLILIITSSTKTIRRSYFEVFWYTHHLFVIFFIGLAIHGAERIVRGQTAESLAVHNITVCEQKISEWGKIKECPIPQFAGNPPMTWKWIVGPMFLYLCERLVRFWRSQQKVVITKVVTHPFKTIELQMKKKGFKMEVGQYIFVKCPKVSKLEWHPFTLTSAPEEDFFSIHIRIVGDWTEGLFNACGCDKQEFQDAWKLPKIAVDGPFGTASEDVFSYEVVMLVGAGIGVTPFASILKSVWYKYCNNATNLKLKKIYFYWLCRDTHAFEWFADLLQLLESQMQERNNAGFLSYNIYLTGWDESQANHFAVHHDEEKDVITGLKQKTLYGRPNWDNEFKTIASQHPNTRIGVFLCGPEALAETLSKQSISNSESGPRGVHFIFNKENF
For assay [9], the target named is NADPH oxidase 4 (Homo sapiens) (UniProt Q9NPH5). As to the kind of experiment: compounds shifting NOX4 Amplex Red fluorescence – cell-based, HEK293-NOX4, tetracycline-induced, NOX inhibitor project, primary screen (AID 1160). As to conditions: HEK293-NOX4, Amplex Red H2O2 fluorescence, 45 min; higher = more signal, called active from +8 up or from −8 down.
Sequence of NADPH oxidase 4 (Homo sapiens) (Q9NPH5 whole entry, looked up): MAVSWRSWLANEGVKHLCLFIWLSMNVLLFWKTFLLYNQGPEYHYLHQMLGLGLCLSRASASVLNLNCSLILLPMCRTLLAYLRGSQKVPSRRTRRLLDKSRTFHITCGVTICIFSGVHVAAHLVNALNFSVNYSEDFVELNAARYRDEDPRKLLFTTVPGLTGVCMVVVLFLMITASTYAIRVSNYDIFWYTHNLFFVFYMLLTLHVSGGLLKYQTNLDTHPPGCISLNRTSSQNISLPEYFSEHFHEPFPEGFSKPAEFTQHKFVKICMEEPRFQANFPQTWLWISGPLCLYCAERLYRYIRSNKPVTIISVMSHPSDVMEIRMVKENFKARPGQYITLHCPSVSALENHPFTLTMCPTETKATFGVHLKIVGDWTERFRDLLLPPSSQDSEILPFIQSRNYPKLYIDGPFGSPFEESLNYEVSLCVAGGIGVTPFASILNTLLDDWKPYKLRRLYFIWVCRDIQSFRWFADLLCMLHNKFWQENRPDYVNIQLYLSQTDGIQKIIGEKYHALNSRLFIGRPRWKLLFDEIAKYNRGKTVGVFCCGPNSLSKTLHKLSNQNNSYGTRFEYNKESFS
Assay [10] has as its target NADPH oxidase 5 (Homo sapiens) (UniProt Q96PH1). As to the kind of experiment: compounds shifting NOX5 Amplex Red fluorescence – cell-based, HEK293-NOX5, NOX inhibitor project, primary screen (AID 1161). As to conditions: HEK293-NOX5, ionomycin, 45 min, higher = more signal.

Activity calls are given as the source filed them.

Sequence of NADPH oxidase 5 (Homo sapiens) (Q96PH1 whole entry, looked up): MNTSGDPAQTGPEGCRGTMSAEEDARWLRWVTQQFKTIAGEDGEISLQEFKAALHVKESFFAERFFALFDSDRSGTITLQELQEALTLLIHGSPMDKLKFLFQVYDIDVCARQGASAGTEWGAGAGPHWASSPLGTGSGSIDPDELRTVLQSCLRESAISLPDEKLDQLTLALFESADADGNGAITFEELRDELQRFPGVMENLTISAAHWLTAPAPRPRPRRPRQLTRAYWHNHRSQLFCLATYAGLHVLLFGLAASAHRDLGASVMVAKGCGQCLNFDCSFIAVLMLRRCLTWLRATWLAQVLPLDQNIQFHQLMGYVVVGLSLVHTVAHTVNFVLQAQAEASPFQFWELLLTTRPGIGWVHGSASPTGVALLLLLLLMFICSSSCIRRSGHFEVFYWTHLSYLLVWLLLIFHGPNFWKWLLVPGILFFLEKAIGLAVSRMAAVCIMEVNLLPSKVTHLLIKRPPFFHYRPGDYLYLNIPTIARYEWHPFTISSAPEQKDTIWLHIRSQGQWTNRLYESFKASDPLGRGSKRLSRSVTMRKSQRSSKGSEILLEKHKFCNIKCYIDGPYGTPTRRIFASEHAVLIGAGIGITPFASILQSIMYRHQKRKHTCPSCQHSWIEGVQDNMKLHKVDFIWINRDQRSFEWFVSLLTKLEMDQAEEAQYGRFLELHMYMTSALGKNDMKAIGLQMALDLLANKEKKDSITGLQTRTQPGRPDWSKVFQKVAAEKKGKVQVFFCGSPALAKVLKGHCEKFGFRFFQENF

Turning to `C=CC[C@@]1(C(=O)NCC(O)CO)N=C(c2ccc(OCCCO)cc2)O[C@@H]1c1ccccc1N=[N+]=[N-]` (stereo not given in full), the z-score in assay [1] is 1 (inactive); in assay [3], 34.8 (active); in assay [4], 27.8 (active); in assay [5], 3.23 (inactive); in [6] it was 6.75 (inactive); in assay [7], 1.58. Also, the z-score was -2.45 (inactive) in assay [8], 0.918 (inactive) in assay [9] and -2.74 in [10]. Also, in assay [2], the composite z-score came out at 0.18.
Turning to `COCCOC(=O)N1C(=O)[C@@]2(c3cc(C#CCNC(N)=O)ccc31)[C@H](c1ccc(O)cc1)N1[C@H](c3ccccc3)[C@H](c3ccccc3)OC(=O)[C@H]1[C@@H]2C(=O)NC[C@H](O)c1ccccc1`, the z-score in assay [1] is -0.388 (inactive); in [3], 1.3 (inactive); in [4], 1.1 (inactive); in assay [5], 0.205 (inactive); in assay [6] it was 0.559 (inactive); in [7] it was 0.155. For the same compound, the values for the z-score in [8], in assay [9] and in assay [10] were 1.01 (inactive), 0.326 (inactive) and 0.253, respectively. Moreover, the composite z-score in assay [2] is 0.101.
Regarding `COc1ccc([Si](C)(C)[C@H]2[C@H](CCn3cc([C@H](O)c4ccccc4)nn3)O[C@@]3(C(=O)N(Cc4cccc(N5CCC5=O)c4)c4ccccc43)[C@@H]2C)cc1`, the z-score in [1] is 2.02 (inactive); in assay [3], 9.44 (active); in assay [4], 0.475 (inactive); in assay [5], -0.272 (inactive); in [6] it was -0.87 (inactive); in assay [7], 1.77. In addition, the results for the z-score in [8], in assay [9] and in [10] were 0.0292 (inactive), 1.09 (inactive) and 2.04, respectively. The composite z-score in assay [2] is 0.167.
As for `COC(=O)C(CC#Cc1ccc2c(c1)[C@]1(C(=O)N2)[C@H](C(=O)NC[C@H](O)c2ccccc2)[C@H]2C(=O)O[C@H](c3ccccc3)[C@H](c3ccccc3)N2[C@@H]1c1ccc(OCCO)cc1)C(=O)OC`, the z-score was -0.658 (inactive) in [1]; 5.95 (inactive) in [3]; 2.11 (inactive) in assay [4]; 0.0313 (inactive) in assay [5]; 1.1 (inactive) in assay [6]; 0.161 in [7]. The z-score in [8] is 1.39 (inactive); in assay [9], 0.865 (inactive); in [10] it was 1.41. In addition, the composite z-score in assay [2] came out at 1.78.
For `O=C(CS)NCCCCCCNC(=O)[C@@H]1C[C@@H]2C(=O)N3CCC[C@H]3C(=O)N2[C@@H]1c1ccc(O)cc1`, the z-score is 0.113 (inactive) in assay [1]; 4.95 (inactive) in assay [3]; 0.471 (inactive) in assay [4]; 2.2 (inactive) in assay [5]; 0.252 (inactive) in assay [6]; -0.574 in assay [7]. Moreover, the values for the z-score in assay [8], in assay [9] and in [10] were 0.489 (inactive), -1.38 (inactive) and -0.141, respectively. Moreover, the composite z-score in assay [2] was -0.55.
Turning to `NCCCCCCNC(=O)[C@H]1C[C@H]2C(=O)NCC(=O)N2[C@H]1c1cccc(OCCO)c1`, the z-score in assay [1] is 1.17 (inactive); in assay [3], 1.68 (inactive); in assay [4] it was -0.0225 (inactive); in assay [5], -1.63 (inactive); in assay [6], 0.202 (inactive); in assay [7], 0.384. For the same compound, the z-score in assay [8] was 0.719 (inactive); in assay [9], 0.513 (inactive); in assay [10], 1.36. The compound also displayed a composite z-score in assay [2] of 0.119.
Take `CC1=C2[C@@H](CCc3ccccc3)OB(O)C[C@@H]2n2c(=O)n(-c3ccccc3)c(=O)n2C1`: the z-score in assay [1] was -0.616 (inactive); in [3], 1.57 (inactive); in assay [4], 0.323 (inactive); in [5], -0.318 (inactive); in assay [6], -0.31 (inactive); in assay [7], 0.417. Also, the values for the z-score in assay [8], in assay [9] and in assay [10] were -0.416 (inactive), -1.61 (inactive) and -0.939, respectively. For the same compound, the composite z-score in assay [2] was -0.347.
Turning to `C=CCC(OC(C)=O)[C@@H]1[C@@H](N(Cc2cccc3ccccc23)C(=O)c2ccc(C)cc2)c2cc(OCCCO)ccc2N1C(=O)Cc1ccc(OC)cc1` (stereo not given in full), the z-score is 2.7 (inactive) in assay [1]; 0.786 (inactive) in [3]; -0.438 (inactive) in assay [4]; -0.632 (inactive) in assay [5]; -0.669 (inactive) in assay [6]; 1.95 in [7]. Further, the z-score in assay [8] is -0.993 (inactive); in [9] it was 0.727 (inactive); in [10], 0.687. Besides, the composite z-score in assay [2] was -0.0482.
For the compound `C=CC(=C)C1=CCO[C@@H]1[C@H]1CCCN1S(=O)(=O)c1ccccc1[N+](=O)[O-]`, the z-score in assay [1] is 0.279 (inactive); in assay [3], 2.97 (inactive); in assay [4], 0.577 (inactive); in assay [5], 0.544 (inactive); in assay [6], 0.281 (inactive); in assay [7], -0.031. The results for the z-score in assay [8], in [9] and in assay [10] were 0.516 (inactive), 1.06 (inactive) and 0.77, respectively. For the same compound, in [2], the composite z-score was -0.148.
With `O=C1C[C@]2(c3ccc([N+](=O)[O-])cc3)C(=O)N(CC(F)(F)F)c3cc(CO)ccc3[C@H]2N1CC12CC3CC(CC(C3)C1)C2`, the z-score is 0.458 (inactive) in [1]; 0.56 (inactive) in assay [3]; -0.365 (inactive) in assay [4]; 0.12 (inactive) in assay [5]; 0.255 (inactive) in assay [6]; 0.229 in assay [7]. Moreover, the figures for the z-score in assay [8], in assay [9] and in [10] were -0.347 (inactive), 0.375 (inactive) and 0.0968, respectively. In addition, the composite z-score in assay [2] was -0.629.
With `COc1ccc([Si](C)(C)[C@@H]2[C@@H](CCn3cc([C@H](O)c4ccccc4)nn3)O[C@]3(C(=O)N(Cc4ccc(N5C(=O)c6cccc7cccc5c67)cc4)c4ccccc43)[C@H]2C)cc1`, the z-score in assay [1] was 0.74 (inactive); in assay [3], 1.23 (inactive); in assay [4], -0.611 (inactive); in [5] it was 0.957 (inactive); in [6], -0.68 (inactive); in [7], 1.11. Besides, the z-score is 0.584 (inactive) in assay [8], 1.01 (inactive) in assay [9] and -0.539 in assay [10]. For the same compound, the composite z-score in assay [2] is -0.14.
`COC(=O)[C@@]1(Cc2ccccc2)[C@H]2c3cc(C(=O)N(C)C)n(Cc4c(-c5ccccc5)noc4C)c3C[C@H]2CN1C(=O)c1ccccc1`: the z-score in [1] is -2.11 (inactive); in [3], 2.98 (inactive); in assay [4], 1.2 (inactive); in assay [5], 0.57 (inactive); in assay [6] it was 1.11 (inactive); in assay [7] it was -0.505. In addition, the z-score was 0.931 (inactive) in assay [8], 1.32 (inactive) in assay [9] and 1.1 in assay [10]. Moreover, the composite z-score in assay [2] worked out at 0.324.
As for `O=C1N(CCS(=O)(=O)c2ccccc2)Cc2ccccc2[C@H]2OC(c3ccc(OCCCO)cc3)=N[C@@]12CCS(=O)(=O)c1ccccc1`, the z-score in assay [1] was -0.0143 (inactive); in assay [3] it was 31.1 (active); in [4] it was 28.4 (active); in assay [5], 3.2 (inactive); in assay [6], 6.48 (inactive); in [7] it was 0.834. Besides, the z-score in assay [8] is 0.644 (inactive); in assay [9], 1.5 (inactive); in assay [10], 0.357. Further, the composite z-score in assay [2] was found to be 0.197.
For the compound `COC(=O)C(CC#Cc1ccc2c(c1)[C@]1(C(=O)N2)[C@H](c2ccc(OCCO)cc2)N2[C@H](c3ccccc3)[C@H](c3ccccc3)OC(=O)[C@H]2[C@@H]1C(=O)NC[C@H](O)c1ccccc1)C(=O)OC`, the z-score in assay [1] was 1.57 (inactive); in assay [3] it was 2.5 (inactive); in assay [4] it was 1.14 (inactive); in assay [5], 0.829 (inactive); in [6], 0.664 (inactive); in assay [7], 0.219. Also, the z-score is 2.1 (inactive) in assay [8], 1.2 (inactive) in assay [9] and 0.489 in [10]. This compound also came in with a composite z-score in assay [2] of 0.0903.
Take `C=C[C@H](C)[C@@H](O)c1ccc(O)c2ccccc12`: the z-score in assay [1] was 0.048 (inactive); in assay [3] it was 1.01 (inactive); in assay [4] it was 1.05 (inactive); in [5], 0.0353 (inactive); in [6] it was 1.02 (inactive); in assay [7] it was -0.157. Moreover, the results for the z-score in assay [8], in assay [9] and in assay [10] were -5.28 (inactive), -1.05 (inactive) and 1.33, respectively. The compound further displayed a composite z-score in assay [2] of 0.169.
`CC(C)NC(=O)[C@@]1(Cc2ccccc2I)c2ccccc2C(=O)N(Cc2ccccc2)[C@H]1c1ccc(CO)cc1`: the z-score in assay [1] was -0.668 (inactive); in assay [3], 4 (inactive); in assay [4], 0.644 (inactive); in assay [5] it was 1.19 (inactive); in assay [6] it was 0.374 (inactive); in [7] it was -0.0212. In addition, the figures for the z-score in assay [8], in assay [9] and in assay [10] were 1.32 (inactive), 1.07 (inactive) and 0.909, respectively. The composite z-score in assay [2] amounted to 0.018.

The values above are taken from PubChem BioAssay.
